Laboratory results as given in the supplement of paper PMC13380429.

Tested on: Vero E6 infected with SARS-CoV-2
Assay: inhibition of SARS-CoV-2 cytopathic effect; higher = more antiviral protection, active = above 15
Settings: 48 h

Measured: inhibition of SARS-CoV-2 cytopathic effect

CN1C(=O)N(c2ccc(C#N)c(C(F)(F)F)c2)C(=O)[C@]1(CO)c1ccccc1 [GLPG0492-R-enantiomer]
inactive: 1 nM 2.05% | 8.33 nM 2.68% | 100 nM 0.3% | 833.33 nM 1.61% | 10000 nM 2.02%

CCCN[C@H]1CCc2nc(N)sc2C1 [pramipexole]
inactive: 1 nM -2.43% | 8.33 nM -0.27% | 100 nM -3.37% | 833.33 nM -2.16% | 10000 nM -1.54%

O=C(NO)c1ccc2[nH]c(=O)c(CCCc3ccccc3)nc2c1
inactive: 1 nM 1.82% | 8.33 nM 3.66% | 100 nM 0.97% | 833.33 nM 1.93% | 10000 nM -2.66%

O=c1[nH]cnc2nc[nH]c12 [hypoxanthine]
inactive: 1 nM 4.22% | 8.33 nM 2.78% | 100 nM 1.76% | 833.33 nM 0.21% | 10000 nM 2.46%

NS(=O)(=O)c1cc2c(cc1Cl)NC(C(Cl)Cl)NS2(=O)=O (stereo not given) [trichlormethiazide]
inactive: 1 nM -3.15% | 8.33 nM -5.19% | 100 nM -10.5% | 833.33 nM -3.29% | 10000 nM -8.52%

O=C1O[C@H]([C@@H](O)CO)C(O)=C1O
inactive: 1 nM -3.29% | 8.33 nM -0.03% | 100 nM -1.22% | 833.33 nM -0.21% | 10000 nM -1.51%

[I-].[K+] [potassium-iodide]
inactive: 1 nM -3.24% | 8.33 nM -3.7% | 100 nM -1.59% | 833.33 nM 0.38% | 10000 nM -1.54%

CO/N=C1/C[C@@H](C(=O)NC[C@@H](O)c2ccccc2)N(C(=O)c2ccc(-c3ccccc3C)cc2)C1 [OT-R-antagonist-1]
inactive: 1 nM -0.95% | 8.33 nM 1.59% | 100 nM -0.48% | 833.33 nM 1.09% | 10000 nM -1.5%

CC(C)[C@@]1(NC(=O)[C@@H]2C[C@@H]3c4cccc5[nH]cc(c45)C[C@H]3N(C)C2)O[C@@]2(O)[C@@H]3CCCN3C(=O)[C@H](Cc3ccccc3)N2C1=O [dihydroergocristine]
inactive: 1 nM 3.37% | 8.33 nM -0.59% | 100 nM 0.24% | 833.33 nM -1.73% | 10000 nM -1.9%

CCCNCC(O)COc1ccccc1C(=O)CCc1ccccc1 (stereo not given) [propafenone]
inactive: 1 nM -2.13% | 8.33 nM -0.69% | 100 nM 2.83% | 833.33 nM 3.83% | 10000 nM -0.5%

CN1CCN(c2cccc3[nH]c(=O)oc23)CC1 [pardoprunox]
inactive: 1 nM 0.73% | 8.33 nM 1.76% | 100 nM 3.14% | 833.33 nM -2.14% | 10000 nM 1.85%

CCC[N+]12[C@H](O)[C@@H](CC)[C@@H]3C[C@H]1[C@@H]1N(C)c4ccccc4[C@]14C[C@H]2[C@@H]3[C@H]4O [neo-gilurytmal]
inactive: 1 nM -1.96% | 8.33 nM -1.28% | 100 nM 0.64% | 833.33 nM 1.4% | 10000 nM -3.83%

Nc1ccc(C(=O)O)cc1 [potassium-p-aminobenzoate]
inactive: 1 nM -5.31% | 8.33 nM -2.38% | 100 nM -5.27% | 833.33 nM -0.2% | 10000 nM -5%

CCN(CC)CCNc1ccc(CO)c2sc3ccccc3c(=O)c12 [hycanthone]
inactive: 1 nM -3.88% | 8.33 nM -2.41% | 100 nM -0.96% | 833.33 nM -2.51% | 10000 nM 0.99%

Clc1ccc(Cn2c(CN3CCCC3)nc3ccccc32)cc1 [clemizole]
inactive: 1 nM -3.82% | 8.33 nM -2.64% | 100 nM -3.58% | 833.33 nM -3.06% | 10000 nM -6.74%

Cc1ccccc1CN1C(=O)C2=C(CCN(Cc3ccccc3)C2)N2CCN=C12
inactive: 1 nM 0.63% | 8.33 nM 0.83% | 100 nM 0.4% | 833.33 nM 3.83% | 10000 nM 0.84%

Cc1cc(C)c2c(N)c(C(=O)NCc3ccc(Cl)cc3)sc2n1
inactive: 1 nM 1.18% | 8.33 nM -1.88% | 100 nM -0.97% | 833.33 nM -0.85% | 10000 nM 0.14%

Nc1cccc(-c2cc3c(Oc4cccc(O)c4)ncnc3[nH]2)c1
inactive: 1 nM 4.09% | 8.33 nM 0.18% | 100 nM -2.41% | 833.33 nM -3.87% | 10000 nM -11.4%

CN(c1nccc(=O)[nH]1)C1CCN(c2nc3ccccc3n2Cc2ccc(F)cc2)CC1 [mizolastine]
inactive: 1 nM -1.24% | 8.33 nM -0.74% | 100 nM 0.47% | 833.33 nM 0.93% | 10000 nM -1.33%

C=CC1=C(C)c2cc3[nH]c(cc4nc(cc5[nH]c(cc1n2)c(C)c5CCC(=O)O)C(CCC(=O)O)=C4C)c(C)c3C=C [protoporphyrin-IX]
inactive: 1 nM -0.78% | 8.33 nM -0.99% | 100 nM -0.13% | 833.33 nM -0.31% | 10000 nM -4.69%

CC(NCCC(c1ccccc1)c1ccccc1)c1ccccc1 (stereo not given) [fendiline]
inactive: 1 nM 0.75% | 8.33 nM 2.18% | 100 nM -0.68% | 833.33 nM -4.72% | 10000 nM 11.9%

CC(=O)SCCC(=O)N1[C@H](C)CCC[C@@H]1C(=O)O [methiopril]
inactive: 1 nM -1.78% | 8.33 nM -1.6% | 100 nM 3.1% | 833.33 nM 0.4% | 10000 nM 1.04%

C=CCN1CC[C@]23CCCC[C@H]2[C@H]1Cc1ccc(O)cc13 [levallorphan]
inactive: 1 nM -1.28% | 8.33 nM 0.72% | 100 nM -1.34% | 833.33 nM -1.26% | 10000 nM -3.54%

Cc1ccc(C(=O)Nc2ccc(CN3CCN(C)CC3)c(C(F)(F)F)c2)cc1C#Cc1cnc2[nH]ncc2c1
inactive: 1 nM 1.62% | 8.33 nM 6.08% | 100 nM 4.44% | 833.33 nM -8.47% | 10000 nM -20.9%

N[C@H](C(=O)O)[C@H](O)c1ccc(O)c(O)c1 [droxidopa]
inactive: 1 nM 1.22% | 8.33 nM 3.16% | 100 nM 5.47% | 833.33 nM 1.07% | 10000 nM -5.92%

CCCNC(=O)Nc1ccc(Oc2ncnc3cc(OC)c(OC)cc23)cc1Cl
inactive: 1 nM 0.58% | 8.33 nM 0.62% | 100 nM 1.2% | 833.33 nM 0.47% | 10000 nM -2.74%

CSc1ccc(C(=O)/C=C/c2cc(C)c(OC(C)(C)C(=O)O)c(C)c2)cc1 [elafibranor]
inactive: 1 nM -1.98% | 8.33 nM 1.58% | 100 nM -1.18% | 833.33 nM 2.15% | 10000 nM 3.31%

Cc1nc(Nc2ccc(F)cc2)nc(N2CCc3ccccc3C2C)c1C (stereo not given) [revaprazan]
inactive: 1 nM 0.41% | 8.33 nM 1.64% | 100 nM 2.31% | 833.33 nM 1.17% | 10000 nM 1.72%

NC[C@@](O)(c1ccc(Cl)cc1)c1ccc(-c2cn[nH]c2)cc1
inactive: 1 nM -0.97% | 8.33 nM 1% | 100 nM -2.8% | 833.33 nM -3.57% | 10000 nM -13.7%

CCOC(=O)N[C@@H]1CC[C@@H]2[C@@H](C1)C[C@H]1C(=O)O[C@H](C)[C@H]1[C@H]2/C=C/c1ccc(-c2cccc(F)c2)cn1 [vorapaxar]
inactive: 1 nM -1.52% | 8.33 nM -0.15% | 100 nM -0.3% | 833.33 nM -0.44% | 10000 nM 0.22%

CO/N=C1\CN(c2nc3c(cc2F)c(=O)c(C(=O)O)cn3C2CC2)CC1CN (stereo not given) [gemifloxacin]
inactive: 1 nM -4.74% | 8.33 nM -3.09% | 100 nM 0.76% | 833.33 nM 1.02% | 10000 nM 5.76%

O=c1[nH]c(=O)n([C@H]2C[C@H](O)[C@@H](CO)O2)cc1Br [broxuridine]
inactive: 1 nM 1.7% | 8.33 nM 1.06% | 100 nM 1.08% | 833.33 nM 3.59% | 10000 nM 0.04%

CCCCCCCCCCC(=O)O[C@H]1CC[C@H]2[C@@H]3CCC4=CC(=O)CC[C@]4(C)[C@H]3CC[C@]12C [Testosterone (undecanoate)]
inactive: 1 nM 1.81% | 8.33 nM 0.82% | 100 nM 0.37% | 833.33 nM 0.31% | 10000 nM 0.21%

Nc1ccc(C(=O)Oc2ccccc2)c(O)c1 [phenyl-aminosalicylate]
inactive: 1 nM -11% | 8.33 nM -5.77% | 100 nM -10.6% | 833.33 nM -10.7% | 10000 nM -9.73%

CN1CCN(C(=O)c2cc3cc(Cl)ccc3[nH]2)CC1
inactive: 1 nM -0.68% | 8.33 nM 0.59% | 100 nM -1.58% | 833.33 nM -1.48% | 10000 nM -1.13%

c1cnc(N2CCN(Cc3ccc4c(c3)OCO4)CC2)nc1 [piribedil]
active: 8.33 nM 15.4%
inactive: 1 nM -0.1% | 100 nM 1.85% | 833.33 nM -0.64% | 10000 nM 0.85%

CCN(CC)C(=S)S [ditiocarb-sodium-trihydrate]
active: 10000 nM 23.6%
inactive: 1 nM 0.85% | 8.33 nM -0.21% | 100 nM 0.86% | 833.33 nM -0.23%

Nc1nc(Cl)nc2c1ncn2[C@@H]1O[C@H](CO)[C@@H](O)[C@H]1O [2-chloroadenosine]
inactive: 1 nM 1.66% | 8.33 nM 0.54% | 100 nM -0.34% | 833.33 nM -0.32% | 10000 nM -2.2%

CC(NC(C)(C)C)C(=O)c1cccc(Cl)c1 (stereo not given) [bupropion]
inactive: 1 nM 1.88% | 8.33 nM 2.11% | 100 nM -0.69% | 833.33 nM -0.93% | 10000 nM -2.06%

C[C@]1(c2nc3c(C(N)=O)cccc3[nH]2)CCCN1 [veliparib]
inactive: 1 nM 3.9% | 8.33 nM 7.83% | 100 nM 5.13% | 833.33 nM 4.23% | 10000 nM 8.58%
